# Experimental data taken from PubChem BioAssay AID567 (The Scripps Research Institute Molecular Screening Center, 2006).
# The campaign covered roughly 65,000 compounds. About 370 (0.57%) were called active.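 The calls were made as follows: active = activation above the screen-wide mean activation plus 3 SD (cut at about 19% in these data); inactive = the rest.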 The entries come from a sample that favours actives as a whole.
# Molecular target: 5-hydroxytryptamine receptor 1A (Homo sapiens) (UniProt P08908)
# Sequence (P08908 whole entry, looked up): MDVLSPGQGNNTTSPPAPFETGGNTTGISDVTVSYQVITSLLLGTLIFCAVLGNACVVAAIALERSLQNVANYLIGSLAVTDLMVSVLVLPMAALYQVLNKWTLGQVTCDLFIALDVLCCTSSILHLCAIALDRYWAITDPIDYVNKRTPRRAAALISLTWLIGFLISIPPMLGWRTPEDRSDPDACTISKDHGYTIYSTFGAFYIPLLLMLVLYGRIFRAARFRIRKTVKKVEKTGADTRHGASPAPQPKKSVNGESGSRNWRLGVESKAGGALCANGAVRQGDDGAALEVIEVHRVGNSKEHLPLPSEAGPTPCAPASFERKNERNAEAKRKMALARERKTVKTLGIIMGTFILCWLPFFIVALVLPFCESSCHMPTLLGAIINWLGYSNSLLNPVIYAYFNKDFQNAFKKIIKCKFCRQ
# Assay: agonism at serotonin HTR1A receptor – cell-based, CHO, Ga15 NFAT-bla reporter, primary screen (AID 567);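 also: 0% = DMSO wells and 100% = 5-CT at EC100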
# Conditions: CHO 5-HT1a Ga15 NFAT-bla reporter, FRET ratio; at 10 µM; hits give high values; 0% basal, 100% maximal reference agonist
row,SMILES,activation
1,COCCCn1c2nc3ccccc3nc2c2c(=O)n(Cc3ccc(Cl)cc3)c(C)nc21,1.36% (inactive)
2,CCn1c(SCC(=O)Nc2cc(C)ccc2C)nnc1-c1cnccn1,-3.82% (inactive)
3,CCCOC(=O)c1[nH]c2c(c1C)C(=O)CC(c1cc(OC)c(OC)c(OC)c1)C2 (centres undefined),-1.49% (inactive)
4,COC(=O)c1ccc(Oc2nc(Nc3ccc(F)cc3)nc(N3CCCC3)n2)cc1,0.02% (inactive)
5,CCn1c(SCC(=O)Nc2nccs2)nnc1-c1ccncc1,-0.84% (inactive)
6,COc1cccc(-n2c(Cc3cc(=O)[nH]c(=O)[nH]3)nnc2SCC(=O)Nc2ccccc2)c1,-5.6% (inactive)
7,O=C(CSc1nnc(-c2ccco2)o1)NCC(=O)c1ccccc1,0.23% (inactive)
8,O=C(Nc1ccc(Cl)cn1)c1cnn2cccnc12,193% (active)
9,O=S(=O)(Nc1ccccn1)c1ccc(Oc2ccccc2)cc1,0.59% (inactive)
10,c1cc(-c2nn[nH]n2)ccc1CN1CCCCC1,-2.19% (inactive)
11,O=C(C(c1ccccc1)c1ccccc1)N1CCN(CC(O)COc2ccccc2)CC1 (centres undefined),-2.69% (inactive)
12,Cc1ccc(C(=O)CS(C)(=O)=O)cc1,-5.39% (inactive)
13,COc1ccc(CC(NC(C)=O)C(=O)NC2CCN(C(=O)Nc3ccc(C#N)cc3)CC2)cc1OC (centres undefined),0.53% (inactive)
14,COc1ccc(F)cc1S(=O)(=O)Nc1ccc2c(c1)OCO2,-5.74% (inactive)
15,CCOC(=O)N1CCC(NC(=O)C(C)n2c3ccccc3c3cnn(C)c(=O)c32)CC1 (centres undefined),-1.53% (inactive)
16,Fc1ccc(Cn2nnnc2C(c2cccs2)N2CCCCCC2)cc1 (centres undefined),-2.4% (inactive)
17,CCOc1ccccc1C1C(C(=O)OC)=CN(C)C=C1C(=O)OC,20.1% (active)
18,O=C1c2ccncc2C(=O)N1C1CCCCC1,-3.22% (inactive)
19,CCOC(=O)CSc1nnc(-c2ccncc2)o1,-4.83% (inactive)
20,CCCC(=O)Nc1ccc(C(=O)NCCCn2ccnc2)cc1,-3.99% (inactive)
21,CCOc1ccc(Cn2nnc(C(=O)Nc3ccc(OC)cc3OC)c2N)cc1,3.25% (inactive)
22,CCC12CN3CC(CC)(CN(C1)C31C(=O)N(C)c3ccc(C)cc31)C2=O (centres undefined),-2.01% (inactive)
23,Cn1c(=O)c(=O)n(C)c2cc(S(=O)(=O)NCCc3ccccc3)ccc21,-2.1% (inactive)
24,CCC(=O)c1ccc(OCC(O)CN2CCN(c3cccc(C(F)(F)F)c3)CC2)cc1 (centres undefined),36.5% (active)

row,SMILES,activation
1,CCn1c(SCC(=O)Nc2ccc3c(c2)OCCO3)nc2c(c1=O)SC(C)C2 (centres undefined),1.05% (inactive)
2,O=C(Nc1ccccc1N1CCN(C(=O)c2ccccc2)CC1)c1ccc2c(c1)OCO2,60% (active)
3,CC1(C)NC(=O)N(CCOc2cccc(Oc3ccccc3)c2)C1=O,-2.31% (inactive)
4,CC(C)(C)OC(=O)c1c(N)n(CCCN2CCCC2=O)c2nc3ccccc3nc12,4.61% (inactive)
5,CCCS(=O)(=O)Nc1c(C(=O)O)[nH]c2ccccc12,-2.21% (inactive)
6,CCC1CCCCN1C(=O)Nc1cccc(NC(=O)N2CCCCC2CC)c1 (centres undefined),-2.03% (inactive)
7,O=C(c1cccs1)N1CCCC(c2nc(-c3ccc(F)cc3)no2)C1 (centres undefined),-1.69% (inactive)
8,Cc1cccc(N2CCN(C(c3ccccc3)c3nnnn3CC3CCCO3)CC2)c1C (centres undefined),-0.4% (inactive)
9,O=C(Cn1cnc2c(nnn2Cc2ccc(F)cc2)c1=O)NCc1ccc2c(c1)OCO2,-1.47% (inactive)
10,CCC(C(=O)N1CCOCC1)n1c(C(=O)OC)cc2occc21 (centres undefined),-0.28% (inactive)
11,COc1cccc(OCC(O)CN2CCN(CCO)CC2)c1 (centres undefined),1% (inactive)
12,O=C1c2ccccc2-c2ncnc3c(N4CCOCC4)cc(N4CCOCC4)c1c23,0.99% (inactive)
13,CCCOc1ccc(N2CC(C(=O)Nc3ccccn3)CC2=O)cc1 (centres undefined),-1.38% (inactive)
14,c1cnn(-c2cc(N3CCOCC3)ncn2)c1,42% (active)
15,CCOc1ccc2nc(SC(CC)C(=O)Nc3cc(C)on3)sc2c1 (centres undefined),0.42% (inactive)
16,Cc1ccc(CNC(=O)C2CCCN(S(C)(=O)=O)C2)cc1 (centres undefined),0.44% (inactive)
17,COc1ccc2c(c1OC)C(=O)OC2c1c(O)nc(SC)n(-c2ccccc2)c1=O (centres undefined),1.4% (inactive)
18,O=c1c(-c2ccc3c(c2)OCCO3)c(C(F)(F)F)oc2cc(O)cc(O)c12,2.15% (inactive)
19,O=C(c1ccc(-n2cnnn2)cc1)N1CCN(C(c2ccccc2)c2ccccc2)CC1,-2.96% (inactive)
20,CSc1ccc(-c2c(C#N)c(N)nc3c2c(C)nn3-c2ccccc2)cc1,1.16% (inactive)
21,Cc1ccc(S(=O)(=O)C(C#N)c2nc3ccccc3nc2N2CCCC2)cc1C (centres undefined),1.05% (inactive)
22,CCOc1cc(C2C(C(=O)OC)=CN(C3CCCC3)C=C2C(=O)OC)cc(Br)c1O,14.4% (inactive)
23,COc1ccccc1CNC(=O)CCCn1c(=O)c2ccccc2n(CC(=O)NC2CCCC2)c1=O,-2.51% (inactive)
24,Cc1ccc(C(c2sc3nc(C)nn3c2O)N2CCN(c3ccccc3)CC2)cc1 (centres undefined),1% (inactive)

row,SMILES,activation
1,Cc1[nH]c2ccc(S(N)(=O)=O)cc2c1C,-0.45% (inactive)
2,CCn1nnc(NC(=O)c2c(OC)cccc2OC)n1,0.51% (inactive)
3,CCOc1ccc(C2C(C(=O)NC)=C(C)Nc3nc4ccccc4n32)cc1OC (centres undefined),-2.74% (inactive)
4,COC(=O)C1=CN(C)C=C(C(=O)OC)C1c1ccc(Cl)cc1Cl,13.7% (inactive)
5,COC(=O)c1ccc(C2NC(=O)NC(C)=C2C(=O)N(C)C)cc1 (centres undefined),-3.69% (inactive)
6,N#Cc1ccc(CSc2nnc(-c3ccccn3)n2-c2ccc(Cl)cc2)cc1,0.34% (inactive)
7,O=C(C1=C(O)C(=O)N(c2ncccn2)C1c1cccs1)c1ccco1 (centres undefined),-1.27% (inactive)
8,CN1C(=O)c2ccc(NC(=O)c3c(F)c(F)c(F)c(F)c3F)cc2C1=O,-1.19% (inactive)
9,COc1cccc2c(C)c(C(=O)O)[nH]c12,1.98% (inactive)
10,CC(=O)Cc1nsc(NC(=O)c2csc3c2CCCC3)n1,0.34% (inactive)
11,O=C(Nc1cc(N2CCOCC2)ncn1)NC1(C(F)(F)F)Oc2ccc(Cl)cc2O1 (centres undefined),-2.08% (inactive)
12,CCn1c(=O)cc(OCC(=O)NCCCN2CCN(c3cccc(Cl)c3)CC2)c2ccccc21,-3.65% (inactive)
13,CCc1c(C)nc(N2CCN(Cc3ccccc3)CC2)[nH]c1=O,-1.04% (inactive)
14,COc1ccc(O)c(C=Nc2cc(C)on2)c1,-4.57% (inactive)
15,CC(=O)Nc1ccc(S(=O)(=O)Nc2nc3n(n2)C(c2ccccc2)CC(=O)N3)cc1 (centres undefined),-0.5% (inactive)
16,O=C(CN1C2CCC1CC(NC(=O)C1CC1)C2)NCc1ccccc1 (centres undefined),0.81% (inactive)
17,Fc1cnc(N2CCOCC2)nc1NCc1ccccc1,-1.58% (inactive)
18,CC(C)N1C(=O)C2C(C(=O)NC3CCCCC3)C3C=CC2(O3)C1C(=O)NC1CCCC1 (centres undefined),-3.66% (inactive)
19,Cn1c(C(=O)NCCN2CCc3ccccc3C2)cc2c(=O)[nH]c3ccccc3c21,-1.75% (inactive)
20,CN(C)/C=C1/Nc2ccccc2C1=O,-1.11% (inactive)
21,O=C(COc1ccc(S(=O)(=O)NCCc2ccccc2)cc1)N1CCCC1,-3.17% (inactive)
22,Cc1cc(NC(=O)Cn2nc(C(F)(F)F)c3c2CCCC3)no1,-1.46% (inactive)
23,CCOC(=O)CN(C(=O)CN1CCOCC1)c1ccc(Br)cc1,-0.22% (inactive)
24,C=CCSC1=C(C#N)C(c2cc(Br)c(O)c(OC)c2)CC(=O)N1 (centres undefined),1.53% (inactive)

row,SMILES,activation
1,CC(=O)NS(=O)(=O)c1ccccc1,-2.33% (inactive)
2,CN(c1nc2ccccc2n2c(-c3ccco3)nnc12)S(=O)(=O)c1ccccc1,0.58% (inactive)
3,COc1ccc(C(=O)Nc2ccc(S(=O)(=O)Nc3onc(C)c3C)cc2)cc1OC,-4.48% (inactive)
4,Cc1onc(-c2ccccc2)c1C(=O)Nc1ccccc1C#N,-0.43% (inactive)
5,O=C(NCc1ccco1)c1ccc(CS(=O)(=O)Cc2ccc(F)cc2)o1,-3.1% (inactive)
6,CN(C)c1cc[n+](Cc2ccccc2)cc1,0.31% (inactive)
7,COc1ccc(C)cc1NC(=O)c1[nH]c(C)c(C(C)=O)c1C,43.5% (active)
8,O=c1c2ccccc2oc2nc3n(c(=O)c12)CCCS3,-0.78% (inactive)
9,Cn1c(C(=O)NCCCN2CCN(c3cccc(Cl)c3)CC2)cc2c(=O)n(C)c3ccccc3c21,36.5% (active)
10,CC1Cn2c(nnc2-c2cccs2)S1 (centres undefined),0.5% (inactive)
11,COc1ccc(NC(=O)CN(C)S(=O)(=O)c2ccccc2)cc1OC,-0.21% (inactive)
12,Cc1ccc(C(C)C)c(OCc2nnc(SCC(=O)Nc3nccs3)n2C)c1,-0.25% (inactive)
13,CCN1CCN(Cc2nc3c(c(=O)n(C)c(=O)n3C)n2CC(=O)c2ccccc2)CC1,-1.47% (inactive)
14,N#Cc1cccc(CSc2nnc(CCCO)n2-c2ccccc2)c1,77% (active)
15,CCC(=O)Nc1ccccc1C(=O)N1CCN(Cc2ccccc2)CC1,-6.46% (inactive)
16,CC(C)(C)n1nc2c(c1NC(=O)c1ccc(S(=O)(=O)N3CCCC3)cc1)CS(=O)C2 (centres undefined),-0.05% (inactive)
17,COc1cccc(Oc2ccc(N)cc2)c1,-1.26% (inactive)
18,COc1ccccc1N1CC(O)=C(c2nc3ccccc3s2)C1=N,-3.98% (inactive)
19,O=C(O)CCCC(=O)Nc1ccccc1-n1ccnc1,-6.2% (inactive)
20,Cc1noc(NS(=O)(=O)c2ccc(NC(=O)C34CCC(CC3)C4)cc2)c1C,0.73% (inactive)
21,COc1ccc(-c2nn(-c3ccccc3)cc2C(=O)Nc2nc(CC(C)=O)ns2)cc1,59.1% (active)
22,CCc1c(C)nc2cc(-c3cccs3)[nH]n2c1=O,-3.62% (inactive)
